# Experimental data taken from the supplement of paper PMC12632987.
# T1: USP38, Q8NB14
# T1 chain: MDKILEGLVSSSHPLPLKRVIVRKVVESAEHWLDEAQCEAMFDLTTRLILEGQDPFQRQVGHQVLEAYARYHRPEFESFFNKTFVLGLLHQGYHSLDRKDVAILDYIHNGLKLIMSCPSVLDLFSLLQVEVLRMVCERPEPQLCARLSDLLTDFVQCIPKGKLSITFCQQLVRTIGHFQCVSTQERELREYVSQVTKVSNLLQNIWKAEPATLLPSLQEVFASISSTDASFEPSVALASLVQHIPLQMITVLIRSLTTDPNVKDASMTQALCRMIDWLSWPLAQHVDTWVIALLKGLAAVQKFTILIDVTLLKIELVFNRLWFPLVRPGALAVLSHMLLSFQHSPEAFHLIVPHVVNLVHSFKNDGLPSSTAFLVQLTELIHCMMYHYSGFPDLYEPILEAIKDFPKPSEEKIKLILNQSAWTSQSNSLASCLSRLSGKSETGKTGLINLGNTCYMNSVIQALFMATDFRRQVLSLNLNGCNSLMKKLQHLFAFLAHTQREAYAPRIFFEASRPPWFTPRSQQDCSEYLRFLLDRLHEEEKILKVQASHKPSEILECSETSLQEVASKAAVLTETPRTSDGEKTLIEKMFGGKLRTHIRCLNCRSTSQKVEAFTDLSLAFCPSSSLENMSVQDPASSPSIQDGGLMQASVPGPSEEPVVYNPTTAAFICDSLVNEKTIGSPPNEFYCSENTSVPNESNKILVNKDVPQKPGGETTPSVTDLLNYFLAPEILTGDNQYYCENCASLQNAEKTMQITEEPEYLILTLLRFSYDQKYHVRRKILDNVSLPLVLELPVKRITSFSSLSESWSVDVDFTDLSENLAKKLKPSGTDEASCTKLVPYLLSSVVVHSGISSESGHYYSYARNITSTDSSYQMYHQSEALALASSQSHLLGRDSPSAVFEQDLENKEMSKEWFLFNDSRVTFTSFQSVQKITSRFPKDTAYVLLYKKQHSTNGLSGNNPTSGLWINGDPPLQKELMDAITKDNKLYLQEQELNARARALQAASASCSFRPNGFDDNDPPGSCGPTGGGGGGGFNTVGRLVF
# B1: usp_38_diff_out_17_130_228 (protein)
# chain: MEEEIESLKEYLEAEKKNLESVAKQAEEDYERAKKNPVTLDRVIHGLEGVATYAEDTIKEAKELIKEYPEVKEEAEKLIKVAEEAKKKAEALKKKLEALK
# B2: usp_38_diff_out_16_37_206 (protein)
# chain: AEKLLAEFKAFVEEIIERARRLAEEARRLAEEGAPIEEIERVLRELEELLDELVERTTEVLEKVPEHADEILAEYDRAATEIAEAGAEIRKALRERKEKE
# B3: usp_38_diff_out_17_125_220 (protein)
# chain: SDEELKKKAEELLKKAEELLKQAEKALEEGAPFEEIEKLLDEAADALGELAKTLRELREKSKDPAQAAKFIKEATEKANELIDRYTELATRAFLRQAEAA
# B4: usp_38_diff_out_17_125_219 (protein)
# chain: SDADLEAEAKALLAEAKALLKEAEKLLKEGAPFEEIRKKLDAAADKLGQLAVTLQQLRDKSKDKAQAAKFIKEMTAEANKLIDEYTKLATEAFLREAEEA
# B5: usp_38_diff_out_17_26_239 (protein)
# chain: SSEEKRKEAEKLLKEMEEKTEEALKEIDKLIAEGKFAEAQKLLDETIDYVTEKSTEILELASDDDELFEKVMEKIDKISDRLAAAGARLRAARRAARAAA
# B6: usp_38_diff_out_17_130_224 (protein)
# chain: SAEEVEALKEYLEAEKKNVESVKEDAKKDFERAKKNPVTLDRVEHALEGNIKYMEETIKEAEKLKKEYPEVKEAADKLIKAAKKAKEEFEKYLKEVKALK
# B7: usp_38_diff_out_17_125_218 (protein)
# chain: SDEELKKEIERLLEEAERLLEEAEKALEEGAPFEEIRKLLDEAADALGQAAVKLRELREKSEDPAQAAKFIKEATERANELIDRYTELATRAFLREAEAA
# B8: usp_38_diff_out_17_26_235 (protein)
# chain: SAEEKRKKALELLKELEKETEKELEEIEKLIKEGKFEEAEKKLDELVTKTTEKTTEILELAADDPELVEEVLKSYDKISDKIAEKYKELQEAKKKARAEA
# B9: usp_38_diff_out_16_37_208 (protein)
# chain: AEAKLAEFAAFMERAIEEARRLAEEARRLAEEGAPVEEIERLLEELRRLLDEVVERTTEVLEEVPEHADEILALYDRAATEIAEAGQEIREELRRRREEE
# B10: usp_38_diff_out_16_37_210 (protein)
# chain: GEEVLKEFKEFMEKAIEEAKKLAEEAKKLAKEGADIEELKKLKEELEKLIDEAVEKTTEALEKVPEKIEEIFAEFDKFADEAAKAGKEIDKAIKEAKKKK
# B11: usp_38_diff_out_17_26_236 (protein)
# chain: SAEERREEARRALEELRADTDAALKEIDALIKAGKFEEAQALLDKLVDDFTKRATEILELAADDPELMDEALRAIGEVADKIAAAGSRLRAARKAAREAA
# B12: usp_38_diff_out_17_130_225 (protein)
# chain: SADEVEALKEYLEAEKANIEAVAADAERDLARAKRLPVTLPRVRHALEGNIKYMEETIKEAEEIKKKYPEVAAAADALIKAARDAKAKFEAMLAEVDALE
# B13: usp_38_diff_out_17_26_240 (protein)
# chain: SMEERRKEARKLLEEMEKRVEEDLKKIRELIKEGKFEEAEELLNKTIDYVTETSTKILELAADDDELFDEAMEAIDKISDKLAEAGKELREAKREAREKA
# B14: usp_38_diff_out_17_26_234 (protein)
# chain: SAEEERRRARELLEELRRRTEEALARIRELIAAGRFAEAQALLDATVTEVTATATEIFELAADDDELLDEVNRAVGEIFDRLAAAGRELREARRAAAAAA
# B15: usp_38_diff_out_17_130_223 (protein)
# chain: SEDEIEALKEYLEAEKKNIKSVAEEAEKDFERAKKHPVTLDRALHALDGVIKYYEETIEEAKKILKEYPEVKEAAEELIKTAEEAKKKAEKLKKELEKLK
# B16: usp_38_diff_out_17_125_213 (protein)
# chain: AEAALIAEIEALLAEATAKVKEAEALLKAGAPTEEVLKALDAARDALGALAVALERLRRESADRAQAAAVIKAATAEADKLIDRLTELETEAFLRQAEEA
# B17: usp_38_diff_out_16_37_207 (protein)
# chain: GEEKLKEFKKFMEEAMKKAKKLAEEAKKLAKEGKDKKEIEKLQKELDKLLDEVNEKTTEVLEEVPEKADEILAEYDKAATTIAEAGATIRAELRKARAAE
# B18: usp_38_diff_out_17_26_230 (protein)
# chain: AAEERRREARELMRELERRTAEALKEIEKLIEEGKLEEAEKKLDELVDEFTELATRLLELAADDDELFEEAVRVIDAAADRIAAAGNLLREAKKKKREEE
# B19: usp_38_diff_out_17_130_227 (protein)
# chain: SAEEIESLKEYLRAEKENLKSVKEEAKKNLERAKKNPVTLDRVSHGLEGVATYAEDTIKEAKELLKKYPEVAEEAKELIKVAEEARKEAKELLKEVEKLK
# B20: usp_38_diff_out_16_37_204 (protein)
# chain: GEELLKEYKEFVEKVIKEAKKLAEEAKKLAKAGADLAEIRAIQEKLNELLDELVERTTEVLEKVPEHAEEILEEYDKAATEIAKAGAEIRAELRKAKAAA
# B21: usp_38_diff_out_16_37_205 (protein)
# chain: GEELLEEFRRFMEEAEREARRLAEEARELAEKGADIEEIERVLEELERLLDEVVERTTEVLEAVPEHADEILAEYDRAATTLAEAGKEIREKLREAKEKE
# B22: usp_38_diff_out_17_125_221 (protein)
# chain: TDEELKKEIEEALKKAEELLKKAKKLLEEGAPFEEIRAELDKAADALGKLAVLLRELREKSEDKAQAAKFIKEATERANKLIDEYTKLATEAFLREAEAA
# B23: usp_38_diff_out_17_125_215 (protein)
# chain: SDEELKKEIEKKLKEAEELLKEAEKALEAGAPAEEVEKLLDAAADALGQLAVLLRELREKSKDKAQAAKFIKKATEEANKLIDRYTELAERNFLRVAEEQ
# B24: usp_38_diff_out_17_125_216 (protein)
# chain: SDEELKEKAEELLKKAEELLKEAEKLLEEGAPAEEVEKKLDEAADALGQLAVTLRELREKSEDKAQAAKFIKELTKKANELIDRYTELATANFQRVADAQ
# B25: usp_38_diff_out_17_125_217 (protein)
# chain: SSEELKEEIEKALKEAEELLKKAKELLEAGAPFEEIMAALDKAADALGKLAVLLRKLREESEDPAQAAKFIKEATKRADELIDEYTKLATEAFQREADAA
# B26: usp_38_diff_out_17_26_231 (protein)
# chain: SAEAARAKAEALLKELVAETDKALKEIDKLIKEGKFEEAEKLLDETVDKVTEKATEIFELAADDEALLDKANKTIGDIFDKLAARYKELQAARKAAKAAA
# B27: usp_38_diff_out_17_26_237 (protein)
# chain: SAEEKRKEAEKLLEELEKYVKETLEKIDKLIEEGKFEEAKKLLDELVTETTKRFTEILELAADDPELMDKALAKYDELSGQIAARYRRLEEARREAEAKA
# B28: usp_38_diff_out_16_37_211 (protein)
# chain: MEEEIEKARKEMEEHLEKALELAERALKLVEEGASEAEIEKAMQEATDALLKAGRAAAELIHLDPSLEDEVVARYDEVATRVAALLREVQEALRARRAAE
# B29: usp_38_diff_out_17_26_238 (protein)
# chain: EAEERRKEARKLLEELKEKTEKDLEEIRKLIKEGKFEEAEKLLDETIDYVTEKSTEILELAADDDELFAEALAAIDEIFDKLAAAGKELREAKREAREKE
# B30: usp_38_diff_out_16_37_209 (protein)
# chain: AEKVLEEFKKFMEEAIKRAEEIGRRARELEEEGADLEELERLLEELERLLDEAVKRLTEALEKVPEKIEELFAIYDEFADAAARAGAIIREAIRRARERA
# B31: usp_38_diff_out_17_125_212 (protein)
# chain: MFEELKKKIEELLEEARRLVEEAERALAAGAPTAEVRRLLDQAADALGQLAVELRKLREESKDKAQAAKVIKEATKEANELIDRLTELETRVFLREAEAA
# B32: usp_38_diff_out_17_125_214 (protein)
# chain: DFEELVKKIEELLAEAEKLVKEAKKLLEEGAPPAEVRAALDKARDALGALAKALRELRRTSKDKAQAAKVIKEANEKADKLIDELTKLETEVFLREADAA
# Target: T1, USP38, Q8NB14
# Assay: median log2 fold change of GCK-ALFA target abundance (FLAG IP / Myc IP barcode read proportion) (log2 ratio); each designed protein is fused to an ALFA-tag nanobody in HEK293 cells to bring the named protein to FLAG-tagged glucokinase (GCK); Myc marks an untargeted standard; higher = target protein stabilised (more abundant)
# Conditions: target protein: 3xFLAG-MCP-GCK-ALFA reporter; HEK293 landing pad (RPLP)
# In short: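 The readout is target abundance, the per-binder median log2 ratio of FLAG to Myc barcode read proportions. It came from HEK293 landing-pad cells carrying a recombined ALFA-nanobody-fused binder library, induced with 2 μg mL^−1 doxycycline and transfected with a plasmid for a FLAG-tagged target and a Myc-tagged standard. After 48 h, lysates were immunoprecipitated with anti-FLAG and anti-Myc, and circular RNA barcodes were reverse transcribed, amplified and sequenced. Each barcode needed a proportion of at least 10^−7 in both replicates and each binder at least 3 barcodes per replicate, a pseudocount of 10^−6 was added, and the replicates were pooled.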
row,Binder,median log2 fold change
1,B1,0.184
2,B2,-0.0578
3,B3,0.167
4,B4,-0.0439
5,B5,-0.0256
6,B6,0.401
7,B7,0.0443
8,B8,0.284
9,B9,-0.00395
10,B10,-0.522
11,B11,0.0259
12,B12,0.15
13,B13,0.0157
14,B14,-0.0515
15,B15,0.232
16,B16,0.41

row,Binder,median log2 fold change
1,B17,0.0801
2,B18,-0.167
3,B19,0.32
4,B20,-0.535
5,B21,-0.436
6,B22,-0.359
7,B23,-0.432
8,B24,-0.484
9,B25,-0.0349
10,B26,-0.439
11,B27,0.259
12,B28,0.0682
13,B29,-0.0599
14,B30,0.0185
15,B31,-1.04
16,B32,-0.149
